Laboratory results as given in the supplement of paper PMC13380429.

Columns and labels:
[1] = tested on: Vero E6 infected with SARS-CoV-2; assay: morphology score (similarity to uninfected cells); higher = more like uninfected cells; conditions: 24 h
[2] = tested on: Vero E6 infected with SARS-CoV-2; assay: SARS-CoV-2 infection rate relative to infected DMSO; higher = more infection, active = 60 or less; conditions: 24 h

Structure (SMILES) | morphology score [1] | SARS-CoV-2 infection rate [2]
C=C(C)CN1CC[C@]23c4c5ccc(O)c4O[C@H]2c2[nH]c4ccccc4c2C[C@@]3(O)C1C5 (10 µM) | 0.0617 | 108% (inactive)
CCOc1cc(C(=O)Nc2ccc(Cl)c(-c3nc4ccccc4[nH]3)c2)cc(OCC)c1OCC (10 µM) | -0.0242 | 100% (inactive)
O=C(O)CNC(=O)C(CS)Cc1ccccc1 (stereo not drawn) [thiorphan] (10 µM) | 0.106 | 98.5% (inactive)
CC(CCc1ccc(O)cc1)NCC(O)c1ccc(O)cc1 (stereo not drawn) [ractopamine] (10 µM) | -0.0659 | 111% (inactive)
CC(C)Cc1ccc(C(C)C(=O)NO)cc1 (stereo not drawn) [ibuproxam] (10 µM) | 0.234 | 93.5% (inactive)
O=[N+]([O-])c1nccn1CC(O)CN1CCCCC1 (stereo not drawn) [pimonidazole] (10 µM) | 0.0622 | 108% (inactive)
CC(C)(C)C(=O)OCOC(=O)[C@@H]1N2C(=O)[C@@H](NC(=O)[C@H](N)c3ccccc3)[C@H]2SC1(C)C [pivampicillin] (10 µM) | 0.0461 | 106% (inactive)
CN(C)C(=O)Oc1cc(OC(=O)N(C)C)cc(C(O)CNC(C)(C)C)c1 (stereo not drawn) [bambuterol] (10 µM) | -0.145 | 114% (inactive)
Oc1c(CN2CCCC2)cc(COCc2ccccc2)c2cccnc12 (10 µM) | 0.0259 | 104% (inactive)
O=C1[C@H](Cc2ccc(O)cc2)N2C(=O)CCN(C(=O)NCc3ccccc3)[C@H]2CN1Cc1cccc2ccccc12 (10 µM) | 0.0761 | 93% (inactive)
NC(=O)CN1CC(c2ccccc2)CC1=O (stereo not drawn) [phenylpiracetam] (10 µM) | 0.175 | 94% (inactive)
OC[C@@H](O)[C@@H](O)[C@@H](O)CO [ribitol] (10 µM) | 0.073 | 105% (inactive)
C=CC(=O)Nc1cccc(Nc2nc(Nc3ccc(NC4CN(CCF)C4)cc3OC)ncc2C(F)(F)F)c1 (0.833333 µM) | -0.356 | 118% (inactive)
O=C(/C=C/c1ccc(CN(CCO)CCc2c[nH]c3ccccc23)cc1)NO [dacinostat] (0.833333 µM) | 0.00104 | 104% (inactive)
CC1(C)S[C@@H]2[C@H](NC(=O)C(C(=O)O)c3ccccc3)C(=O)N2[C@H]1C(=O)O (stereo partly drawn) [carbenicillin] (10 µM) | 0.0766 | 104% (inactive)
CC(C)(Oc1ccc(Cl)cc1)C(=O)O [clofibric-acid] (10 µM) | -0.0106 | 98.5% (inactive)
c1ccc2c(c1)CCCC2C1=NCCN1 (stereo not drawn) [tetrahydrozoline] (0.833333 µM) | 0.00054 | 103% (inactive)
CC(=O)N(C)c1cccc(-c2ccnc3c(C(=O)c4cccs4)cnn23)c1 [indiplon] (10 µM) | -0.213 | 116% (inactive)
CC(C)c1cc(-c2ccc(F)c3ccccc23)nc(N)n1 (10 µM) | 0.153 | 108% (inactive)
COc1ccc(CCN)cc1OC [homoveratrylamine] (10 µM) | -0.0152 | 118% (inactive)
Cc1cc(C)nc(NS(=O)(=O)c2ccc(N)cc2)n1 [sulfamethazine] (10 µM) | 0.0855 | 111% (inactive)
C=CCN1CCc2nc(N)sc2CC1 [talipexole] (10 µM) | -0.1 | 104% (inactive)
COc1ccccc1OCC(O)CNC(C)C (stereo not drawn) [moprolol] (10 µM) | 0.0947 | 100% (inactive)
COc1ccc2c(c1OC)C(=O)O[C@@H]2[C@H]1c2c(cc3c(c2OC)OCO3)CCN1C [noscapine] (10 µM) | -0.105 | 104% (inactive)
CN(C)[C@@H]1C(O)=C(C(N)=O)C(=O)[C@@]2(O)C(O)=C3C(=O)c4c(O)cccc4[C@@](C)(O)[C@H]3C[C@@H]12 [tetracycline] (10 µM) | 0.157 | 100% (inactive)
O=C(Nc1ccccc1F)N[C@H]1N=C(c2ccccc2)c2ccccc2NC1=O (10 µM) | -0.135 | 113% (inactive)
O=C(O)CCC(=O)Nc1ccc(S(=O)(=O)Nc2nccs2)cc1 [succinylsulfathiazole] (10 µM) | 0.0689 | 100% (inactive)
COc1ccc(CCNCc2ccc(OCc3ccc(Cl)nc3)c(OC)c2)cc1OC (10 µM) | 0.078 | 98% (inactive)
COc1ccc2nc3[nH]nc(C)c3c(NCCOCCO)c2c1 (10 µM) | -0.00598 | 111% (inactive)
